Assay results from PubChem BioAssay (NCATS).
Results filed as inconclusive are left out. Calls of active or inactive are those of the source. Calls come from the whole dose curve; as a rule, active = well fitted cell-killing curve with a large enough effect; inconclusive = small, poorly fitted or top-dose-only effect, or effect the other way; inactive = no such curve, though single readings can be large or run the other way.
Potency is the fitted concentration of half-maximal effect.

Test: Quantitative High-Throughput drug screen in 47 multiple myeloma cell lines against the NCATS MIPE library collection: Karpas25_ECACC cell viability assay (AID 1918968; note: nearly all actives have a fitted effect of over 35% in size)
Details: Karpas25 myeloma viability, CellTiter-Glo ATP, 48 h; series mostly up to 45.8 µM
Text: PI: Beverly A. Mock Ph.D.
Laboratory of Cancer Biology and Genetics,
Center for Cancer Research, National Cancer Institute,
National Institute of Health, Bethesda, Maryland
Drug resistance and disease progression are common in multiple myeloma (MM) patients, underscoring the need for new therapeutic combinations. […] We hypothesized that effective combinations would reduce MYC expression and enhance p16 activity. […] These preclinical data identify potentially useful drug combinations for evaluation in drug-resistant MM and reveal potential mechanisms of combined drug sensitivity.
Described herein is the primary MIPE qHTS used to cherrypick compounds. Validated compounds were then further tested for potential synergistic activiy.
[1] Peat TJ, Gaikwad SM, Dubois W, Gyabaah-Kessie N, Zhang S, Gorjifard S, Phyo Z, Andres M, Hughitt VK, Simpson RM, Miller MA, Girvin AT, Taylor A, Williams D, D'Antonio N, Zhang Y, Rajagopalan A, Flietner E, Wilson K, Zhang X, Shinn P, Klumpp-Thomas C, McKnight C, Itkin Z, Chen L, Kazandijian D, Zhang J, Michalowski AM, Simmons JK, Keats J, Thomas CJ, Mock BA. Drug combinations identified by high-throughput screening promote cell cycle transition and upregulate Smad pathways in myeloma. Cancer Lett. 2023 Aug 1;568:216284. doi: 10.1016/j.canlet.2023.216284. Epub 2023 Jun 24. PMID: 37356470; PMCID: PMC10408729.
SEQUENCE No. (e.g., 1, 2, 3, etc.); […] (e.g., Cells, Incubation, Reagent, etc.); VALUE and DESCRIPTION.
1; Cells; 5 uL; white, solid bottom 1536-well Greiner assay plate.
2; Compounds; 23 nL; Kalypsis pin tool (Wako USA) equipped with a 1536-well pin head to transfer to the assay plates.
3; Incubation; 48 hours; 37C incubation.
4; Reagent;5uL; CellTiter Glo (Promega).
5; Detector; 425V; Luminescence; Viewlux PerkinElmer.
NOTES (numbers refer to Sequence numbers above)
1. The cell-based screening methods employed in this study were like those previously published. Briefly, the corresponding myeloma cell lines were screened in 1,536-well plates with 500 cells, 5-uL per well for inhibition of cell viability (assessed by measuring ATP levels with CellTiterGlo).
2. NCATS MIPE 4.0 library of approved and investigational drugs were added using the Kalypsis pin tool. Wells treated with DMSO only for 100% viability and media only wells for 0% viability were used as controls.
3. The assay plates were covered and incubated for 48 hours in a 37C, 5% CO2 incubator with controlled humidity.
4. After 48 hours, CellTilter-GloTM luminescent substrate mix (Promega) reagent was added to the assay plate and plates we incubated for 5 min at room temperature.
5. Signal was measured as median relative luminescence units on a ViewLux (PerkinElmer) multiplate reader.
[1] Heske CM, Davis MI, Baumgart JT, Wilson K, Gormally MV, Chen L, Zhang X, Ceribelli M, Duveau DY, Guha R, Ferrer M, Arnaldez FI, Ji J, Tran HL, Zhang Y, Mendoza A, Helman LJ, Thomas CJ. Matrix Screen Identifies Synergistic Combination of PARP Inhibitors and Nicotinamide Phosphoribosyltransferase (NAMPT) Inhibitors in Ewing Sarcoma. Clin Cancer Res. 2017 Dec 1;23(23):7301-7311. doi: 10.1158/1078-0432.CCR-17-1121. Epub 2017 Sep 12. PMID: 28899971; PMCID: PMC6636827.
In the case of `Cc1c(C(=O)Nc2cccc(C(F)(F)F)c2)cc(-c2ccccc2)n1CCCN1CCOCC1`, the Potency is reported as 11800 nM (active).
For `CC[C@H]1C=CC=CC[C@@H](C)[C@H](O)[C@@](C)(O)C(=O)[C@@H](C)[C@H](O)[C@@H](C)C(=O)[C@@H](C)[C@H](O)[C@@H](C)C=CC(=O)O[C@@H]2[C@@H](C)[C@H](CC1)O[C@]1(CC[C@H](C)[C@H](C[C@@H](C)O)O1)[C@H]2C`, the Potency was 1 nM (active).
In the case of `COC[C@H]1OC(=O)c2coc3c2[C@@]1(C)C1=C(C3=O)[C@@H]2CC[C@H](O)[C@@]2(C)C[C@@H]1OC(C)=O`, the Potency is reported as 264 nM (active).
For `CCN1CCN(C(=O)Cc2ccc(Nc3ncc(F)c(Nc4ccc(C(=O)Nc5ccccc5Cl)cc4)n3)cc2)CC1`, the Potency was 2350 nM (active).
With `C[C@H]1CCCC=CC2C[C@H](O)C[C@@H]2[C@H](O)C=CC(=O)O1` (stereo not given in full) the Potency was “inactive”.
With `CCOP(=O)(OCC)C(C)NC(=O)N(CCCl)N=O` (stereo not given) the Potency was “inactive”.
With `C[C@@H]1O[C@@H](O[C@@H]2C=C3CC[C@@H]4[C@@H](CC[C@]5(C)[C@H](c6ccc(=O)oc6)CC[C@@]45O)[C@@]3(C)CC2)[C@H](O)[C@H](O)[C@H]1O` the Potency was 23.5 nM (active).
For `O=c1cccc2n1CC1CNC[C@H]2C1`, the Potency was 23500 nM (active).
With `COCC1(CO)C(=O)C2CCN1CC2` (stereo not given) the Potency was 3720 nM (active).
With `O=c1[nH]c2ccc(Cl)cc2c(N[C@@H]2CN3CCC2CC3)c1-c1nc2ccccc2[nH]1` the Potency was 235 nM (active).
In the case of `CCc1c(C(=O)C(N)=O)c2c(OCC(=O)O)cccc2n1Cc1ccccc1`, the Potency is reported as “inactive”.
For `CC(C)(O)C(=O)Nc1ccc([N+](=O)[O-])c(C(F)(F)F)c1`, the Potency was 9350 nM (active).
In the case of `COc1ccc2c(c1)CN(C)CC2c1ccc(Cl)c(Cl)c1` (stereo not given), the Potency is reported as 209 nM (active).
In the case of `COc1ccc(N(C(=O)Oc2c(C)cccc2C)c2ccnc(Nc3ccc(N4CCN(C)CC4)cc3)n2)c(OC)c1`, the Potency is reported as 2640 nM (active).
For `CC(C)N(CCNC(=O)CN1CCCC1=O)C(C)C`, the Potency was “inactive”.
With `CC[C@@]1(O)C(=O)OCc2c1cc1n(c2=O)Cc2cc3ccccc3nc2-1` the Potency was 83.3 nM (active).
In the case of `COc1ccc(C(=O)c2c(C)n(CCN3CCOCC3)c3cc(I)ccc23)cc1`, the Potency is reported as 18700 nM (active).
For `COc1ccc2c(c[n+](C)c3c4cc5c(cc4ccc23)OCO5)c1OC`, the Potency was 7430 nM (active).
With `Cc1ccccc1-n1c(Cn2cnc3c(N)ncnc32)nc2cccc(C)c2c1=O` the Potency was 187 nM (active).
In the case of `CO[C@H]1CCC(O[C@H]2C[C@H]([C@]3(C)CC[C@]4(C[C@H](O)[C@@H](C)[C@@H]([C@@H](C)C=C(C)C(=O)[C@H](C)C[C@H](C)C(=O)O)O4)O3)O[C@]3(O[C@@H]([C@H]4O[C@@](O)(CO)[C@H](C)C[C@H]4C)C[C@H]3C)[C@H]2C)O[C@H]1C` (stereo not given in full), the Potency is reported as 1480 nM (active).
With `O=S(=O)(CC1CS1)c1ccc(Oc2ccccc2)cc1` (stereo not given) the Potency was 16600 nM (active).
With `CC(=Cc1csc(C)n1)[C@@H]1C[C@H]2O[C@]2(C)CCC[C@H](C)[C@@H](O)[C@@H](C)C(=O)C(C)(C)[C@@H](O)CC(=O)O1` the Potency was “inactive”.
With `COc1cc2cc(c1Cl)N(C)C(=O)C[C@H](OC(=O)C(C)C)[C@]1(C)O[C@H]1[C@H](C)[C@@H]1C[C@@](O)(NC(=O)O1)[C@H](OC)C=CC=C(C)C2` the Potency was “inactive”.
With `CC1=NN=C(c2ccc(N)cc2)c2cc3c(cc2C1)OCO3` the Potency was “inactive”.
For `CC1(N2CCC(n3c([C@@H]4CCCNC4)nc4ccccc43)CC2)CCCCCCC1`, the Potency was 18700 nM (active).
In the case of `C[C@]12Cc3cn[nH]c3C[C@@H]1CC[C@@H]1[C@H]2CC[C@@]2(C)[C@H]1CC[C@]2(C)O`, the Potency is reported as “inactive”.
In the case of `CSCC[C@@H](NC(=O)[C@@H](Cc1ccccc1)NC(=O)CNC(=O)CNC(=O)[C@@H](N)Cc1ccc(O)cc1)C(=O)O`, the Potency is reported as “inactive”.
In the case of `CC(=Cc1csc(C)n1)[C@@H]1C[C@H]2O[C@@H]2CCC[C@H](C)[C@@H](O)[C@@H](C)C(=O)C(C)(C)[C@@H](O)CC(=O)O1`, the Potency is reported as “inactive”.
In the case of `CC[C@@H](C(N)=O)N1CCCC1=O`, the Potency is reported as “inactive”.
With `COC1=CC(C)=C[C@@H](C)[C@@H](O)[C@@H](C)CC(C)=CC=C[C@H](OC)[C@H]([C@@H](C)[C@@H](O)[C@H](C)[C@@]2(O)C[C@@H](O)[C@H](C)[C@@H](C(C)C)O2)OC1=O` the Potency was 8.3 nM (active).
In the case of `C[C@@]12OC(=O)[C@]1([C@@H](O)[C@@H]1C=CCCC1)NC(=O)[C@H]2CCCl`, the Potency is reported as 1 nM (active).
For `CC(C)[C@]12O[C@@H]1[C@@H]1O[C@]13[C@]1(O[C@H]1C[C@@H]1C4=C(CC[C@@]13C)C(=O)OC4)[C@H]2O`, the Potency was “inactive”.
With `O=c1[nH]c2ccccc2n1C1CCN(Cc2ccc(-c3[nH]c4cc5ncnc5cc4nc3-c3ccccc3)cc2)CC1` the Potency was 8330 nM (active).
For `Cc1c(C(=O)c2cccc3ccccc23)c2cccc3c2n1[C@H](CN1CCOCC1)CO3`, the Potency was 14800 nM (active).
With `COc1cccc2c1[C@]13CCN(CC4CC4)[C@H](C2)[C@]1(OC)CCC(=O)C3` the Potency was “inactive”.
With `C[C@]12CC[C@H]3[C@@H](CCC4=CC(=O)CC[C@@]43C)[C@H]1CC[C@H]2OC(=O)CCC1CCCC1` the Potency was “inactive”.
With `CC(C)N[C@@H]1CCn2c(=O)[nH]c3cccc(c32)[C@@H]1O` the Potency was 187 nM (active).
With `C[C@]12CC[C@@H]3[C@@H](CCC4=CC(=O)CC[C@@H]43)[C@@H]1CC[C@@H]2OC(=O)CCc1ccccc1` the Potency was “inactive”.
With `CN1[C@H]2CC(O)C[C@H]1[C@H]1O[C@H]12` (stereo not given in full) the Potency was 5900 nM (active).
For `c1ccc(CCCN2CCN(CCOC(c3ccccc3)c3ccccc3)CC2)cc1`, the Potency was 10500 nM (active).
